This passage reports binding signal results from article PMC5700166.

The assay has as its target T1, GST-Aq-NF-kB (Amphimedon queenslandica, UniProt A9Y5G7 2-389).
T1 sequence: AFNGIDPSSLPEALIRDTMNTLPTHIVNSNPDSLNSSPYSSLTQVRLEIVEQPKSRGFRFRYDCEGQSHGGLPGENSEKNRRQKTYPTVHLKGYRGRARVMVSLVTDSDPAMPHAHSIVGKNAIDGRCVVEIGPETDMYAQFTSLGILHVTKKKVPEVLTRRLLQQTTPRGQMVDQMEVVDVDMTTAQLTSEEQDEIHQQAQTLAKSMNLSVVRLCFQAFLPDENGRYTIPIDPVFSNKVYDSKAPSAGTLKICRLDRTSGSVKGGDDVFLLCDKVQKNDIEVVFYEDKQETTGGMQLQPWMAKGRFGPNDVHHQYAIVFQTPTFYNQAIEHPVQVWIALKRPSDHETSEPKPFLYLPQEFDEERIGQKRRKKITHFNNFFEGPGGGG
As to the kind of experiment: protein-binding microarray (PBM); PBM: ~300 nM protein, 6 mM HEPES pH 7.8, 80 mM KCl, 0.5 mM EDTA, 0.5 mM EGTA, 6% glycerol, 35 ng/ul poly-dIdC, 1% milk, 1 h, room temperature; Ap Aiptasia and Nv Nematostella (sea anemones) / Co Capsaspora / Aq Amphimedon (sponge) / Dm Drosophila / Hu human; RHD is the Rel homology domain; high values mean tight binding. The settings on record: dsDNA, one strand shown.
“CCGATTAACATCAAGGAAAACCCTGATGTTAATCGGGTCTTGATTCGCTTGACGCTGCTG” gave a binding signal of 4.66 z-score.

For the sequence “CCGATTAACATCAGGGATTCCACTGATGTTAATCGGGTCTTGATTCGCTTGACGCTGCTG”, the binding signal amounted to 4.11 z-score.

In turn, “CCGATTAACATCAGGGATTTACCTGATGTTAATCGGGTCTTGATTCGCTTGACGCTGCTG” registered a binding signal of 6.8 z-score.

“CCGATTAACATCAAGGAATTACCTGATGTTAATCGGGTCTTGATTCGCTTGACGCTGCTG” yielded a binding signal of 3.3 z-score.

Regarding “CCGATTAACATCAGGGTTTTCCATGATGTTAATCGGGTCTTGATTCGCTTGACGCTGCTG”, the binding signal is 4.33 z-score.

With “CCGATTAACATCAGGGCAAACCCTGATGTTAATCGGGTCTTGATTCGCTTGACGCTGCTG”, the binding signal turned out to be 4.6 z-score.

In turn, “CCGATTAACATCAGGAGATACCCTGATGTTAATCGGGTCTTGATTCGCTTGACGCTGCTG” had a binding signal of 6.4 z-score.

On to “CCGATTAACATCAAAATTCCACCTGATGTTAATCGGGTCTTGATTCGCTTGACGCTGCTG”, for which the binding signal was 2.25 z-score.

Consider “CCGATTAACATCAGGAAAAACCCTGATGTTAATCGGGTCTTGATTCGCTTGACGCTGCTG”, for which the binding signal stood at 7.68 z-score.

As to “CCGATTAACATCAGGCAAGTCCCTGATGTTAATCGGGTCTTGATTCGCTTGACGCTGCTG”, the binding signal came to 5.74 z-score.

“CCGATTAACATCAGGGAAGCACCTGATGTTAATCGGGTCTTGATTCGCTTGACGCTGCTG” yielded a binding signal of 6.3 z-score.

As to “CCGATTAACATCAGGACTTTACCTGATGTTAATCGGGTCTTGATTCGCTTGACGCTGCTG”, the binding signal came out at 4.69 z-score.

“CCGATTAACATCAGGATATACCCTGATGTTAATCGGGTCTTGATTCGCTTGACGCTGCTG” gave a binding signal of 4.83 z-score.

Sequence “CCGATTAACATCAGGAAGACCCCTGATGTTAATCGGGTCTTGATTCGCTTGACGCTGCTG” showed a binding signal of 5.31 z-score.

“CCGATTAACATCAAGGGCTTCCCTGATGTTAATCGGGTCTTGATTCGCTTGACGCTGCTG”: the binding signal was found to be 3.85 z-score.

In the case of “CCGATTAACATCAGGTACTTCCATGATGTTAATCGGGTCTTGATTCGCTTGACGCTGCTG”, the binding signal turned out to be 2.23 z-score.

“CCGATTAACATCAACAAAGTCCCTGATGTTAATCGGGTCTTGATTCGCTTGACGCTGCTG”: the binding signal amounted to 4.25 z-score.

Sequence “CCGATTAACATCAGAAATTTACCTGATGTTAATCGGGTCTTGATTCGCTTGACGCTGCTG” showed a binding signal of 2.09 z-score.

Take “CCGATTAACATCAGGGCATTACCTGATGTTAATCGGGTCTTGATTCGCTTGACGCTGCTG”: the binding signal amounted to 4.51 z-score.

“CCGATTAACATCAAGGGAAGCCCTGATGTTAATCGGGTCTTGATTCGCTTGACGCTGCTG”: the binding signal was determined as 3.99 z-score.

In turn, “CCGATTAACATCAGGAATCACCCTGATGTTAATCGGGTCTTGATTCGCTTGACGCTGCTG” had a binding signal of 4.82 z-score.

In the case of “CCGATTAACATCAAAAAATACCATGATGTTAATCGGGTCTTGATTCGCTTGACGCTGCTG”, the binding signal was 2.23 z-score.

Turning to “CCGATTAACATCAAGGGGGTCCCTGATGTTAATCGGGTCTTGATTCGCTTGACGCTGCTG”, the binding signal worked out at 4.47 z-score.

For “CCGATTAACATCAGGGAGTTCCATGATGTTAATCGGGTCTTGATTCGCTTGACGCTGCTG”, the binding signal was 4.38 z-score.

As for “CCGATTAACATCATGAAGACCCCTGATGTTAATCGGGTCTTGATTCGCTTGACGCTGCTG”, the binding signal came to 2.25 z-score.

For “CCGATTAACATCAGGGACCGCCCTGATGTTAATCGGGTCTTGATTCGCTTGACGCTGCTG”, the binding signal amounted to 6.48 z-score.

Consider “CCGATTAACATCACGGGTTTTTCTGATGTTAATCGGGTCTTGATTCGCTTGACGCTGCTG”, for which the binding signal stood at 4.7 z-score.

For “CCGATTAACATCAGGAAGTCCCATGATGTTAATCGGGTCTTGATTCGCTTGACGCTGCTG”, the binding signal is 4.99 z-score.

Sequence “CCGATTAACATCAGGCGAGTCCCTGATGTTAATCGGGTCTTGATTCGCTTGACGCTGCTG” had a binding signal of 4.31 z-score.
